Screening data as filed in PubChem BioAssay.
An excerpt weighted towards active compounds, which were near 4.2% of everything screened.
Wnt bcat act = activates Wnt/beta-catenin signaling in a reporter cell assay | activation, % at 9.35 µM | actives 1.2% (n = 300,000) | activator, plate reader; in the data active = activation above about 30%, passing the limit was not always enough; inconclusive = no clear call, values can overlap the other calls
AHR act = activates the human aryl hydrocarbon receptor; P35869; AHR-responsive luciferase reporter cells, luminescence; activation, % at 5 µM; actives 2.5% (n = 320,000); in the data active = activation above about 47%
esBAF inh = blocks esBAF chromatin remodeling in mouse ES cells; Bmi1-luciferase knock-in reporter, 24 h; 100% = twice the neutral-well signal; AID 602393; actives 2% (n = 350,000); reporter increase, % at 12.5 µM; in the data active = activation above about 40%; inconclusive = no clear call, values can overlap the other calls;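 note: a rise in the Bmi1 reporter signal indicates esBAF inhibition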
MITF act = activators of MITF-driven TRPM1 promoter activity in SK-MEL-5 cells. actives 0.75% (n = 300,000). SK-MEL-5 TRPM1-promoter luciferase, 24 h; % of positive control, neutral wells = 0. activation, % at 12.5 µM;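 active = mean activation of at least 80% with every replicate also reaching 80%; inconclusive = mean reaches 80% but some replicate falls short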
GAA850 FXN act = activators of GAA850 frataxin (FXN) promoter; HEK293 lucGAA850 FXN promoter luciferase reporter, 24 h; percent of 10 µM SAHA response; AID 540364; activation, % at 6 µM; actives 0.56% (n = 360,000);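 active = activation above the average of all compounds screened plus 3 SD, cutoff fixed separately per campaign, cut at about 7.5% in these data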
AHR act confirm = confirmation of human aryl hydrocarbon receptor activators; AID 2845; actives 87% (n = 2,300); shares compounds with AHR act; human cells, AHR-responsive luciferase reporter, luminescence; activation, % at 9 µM; in the data active = activation above about 49%;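 note: HepG2 hepatoma cells carrying a DRE-driven firefly luciferase reporter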
PXR act counter = PXR activation, counter-screen for AHR activators. cell-based PXR reporter, luciferase luminescence. shares compounds with AHR act. actives 88% (n = 2,300). activation, % at 11.6 µM; in the data active = activation above about 11%;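 note: human hepatoma DPX-2 cells expressing full-length human PXR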
Target sequence (O75469 whole entry, looked up): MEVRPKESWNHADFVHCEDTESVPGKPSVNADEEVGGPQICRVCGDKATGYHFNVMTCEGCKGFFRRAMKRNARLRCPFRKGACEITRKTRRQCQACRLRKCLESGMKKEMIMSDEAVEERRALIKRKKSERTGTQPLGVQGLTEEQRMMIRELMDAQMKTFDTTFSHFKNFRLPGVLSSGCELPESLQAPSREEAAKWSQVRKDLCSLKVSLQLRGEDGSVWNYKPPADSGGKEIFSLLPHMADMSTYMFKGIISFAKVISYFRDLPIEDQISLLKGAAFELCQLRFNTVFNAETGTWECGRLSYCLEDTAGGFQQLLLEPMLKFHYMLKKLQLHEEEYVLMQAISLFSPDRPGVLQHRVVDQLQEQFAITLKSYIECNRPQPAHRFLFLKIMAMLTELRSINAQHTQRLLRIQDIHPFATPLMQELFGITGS
Numbers stand for hits; - = inactive; ? = inconclusive; . = no result shown.

SMILES | Wnt bcat act | AHR act | esBAF inh | MITF act | GAA850 FXN act | AHR act confirm | PXR act counter
COc1ccc(S(=O)(=O)N(C)C[C@@H]2Oc3c(NS(=O)(=O)c4ccc(Cl)cc4)cccc3C(=O)N([C@H](C)CO)C[C@H]2C)cc1 | . | . | - | . | . | . | .
O=c1[nH]c(CSc2nnc3ccccn23)nc2ccccc12 | . | - | . | - | - | . | .
COc1ccc(NC(=O)c2cc(OC)c(OC)c(OC)c2Br)cc1OC | . | - | . | - | - | . | .
C[C@@H]1CN([C@@H](C)CO)C(=O)Cc2cc(NC(=O)Nc3ccccc3)ccc2O[C@H]1CN(C)Cc1ccc(C(F)(F)F)cc1 | . | . | - | . | . | . | .
Nc1c(C(=O)Nc2ccccc2)sc2nc3c(c(-c4ccco4)c12)CCC3 | . | - | - | - | - | . | .
Cc1ccc(C(=O)OCC(=O)Nc2ccc3c(c2)OCO3)o1 | - | - | - | - | - | . | .
CCNC(=O)C[C@@H]1CC[C@@H]2[C@H](COC[C@H](O)CN2Cc2ccncc2)O1 | . | . | - | . | . | . | .
Cc1c(C(=O)NCCCN2CCOCC2)oc2c1C1(CCC2)SCCS1 | . | 109.4 | . | - | - | 94.6 | 180.5
C=CCOn1c(C)c(C(C)=O)c2c3nonc3ccc21 | . | 81 | - | - | - | 71 | 48
CCCCCC(=O)Nc1nc(C)c(-c2csc(Nc3cc(Cl)ccc3C)n2)s1 | - | 108.8 | - | - | - | 75.3 | 26.9
CCOCc1nnc(NC(=O)CSc2ccccc2)s1 | - | - | - | . | - | . | .
CCn1c2ccccc2c2cc(Nc3cc(C)nc4ncnn34)ccc21 | - | 131.9 | - | - | - | 88.9 | 89.9
Cc1ccc(-c2nc(SCC(=O)NCC3CCCO3)c(-c3ccc(Cl)cc3)[nH]2)cc1 (stereo unspecified) | - | 86 | - | . | - | 73 | 73
O=C(Nc1ccccc1)N1CCc2ccccc2C1 | 54 | 103 | 44 | - | - | 132 | 16
CCn1nc(C(=O)Nc2cccc3ccccc23)c(Cl)c1Cl | - | 85 | - | - | - | 95 | 17
CCN(CC)S(=O)(=O)c1cccc(C(=O)OCC(=O)Nc2ccc3c(c2)c2ccccc2n3CC)c1 | - | 83 | . | - | - | 80 | 33
Cc1nc(NC(=O)CC(C)C)sc1-c1csc(Nc2ccc(Cl)cc2)n1 | - | 92.3 | - | - | - | 95.5 | 20.0
COc1ccc(-c2nc3ccccc3c(=O)[nH]2)cc1 | - | 110 | - | . | - | 106 | 23
Oc1ccc(Nc2nc(-c3cccs3)cs2)cc1 | . | - | . | - | - | . | .
O=C(N/N=C/c1ccc2c(c1)OCO2)c1ccc2c(c1)OCO2 | - | 115 | - | - | - | 93 | 25
O=C(CC(F)(F)F)N1C[C@@H]2[C@H](c3ccccc31)[C@H](CO)N2C(=O)Cc1ccccc1 | . | . | - | . | . | . | .
CCOc1cc2nc(-c3ccc(OC)c(OC)c3)nc(N3CC(C)OC(C)C3)c2cc1OC (stereo unspecified) | . | 83 | . | . | . | 96 | 16
COc1cc2c(cc1NC(=O)/C=C/c1cc(OC)c(OC)c(OC)c1)oc1ccccc12 | - | 88.0 | - | - | - | 53.3 | 10.4
Cn1c(C(=O)Nc2ccc3c(c2)OCO3)cc2sccc21 | . | 89 | - | - | - | 139 | 109
Cc1cccc(S(=O)(=O)N2C[C@H]3[C@@H](c4ccccc42)[C@@H](CO)N3C(=O)C2CC2)c1 | . | . | - | . | . | . | .
SMILES | Wnt bcat act | AHR act | esBAF inh | MITF act | GAA850 FXN act | AHR act confirm | PXR act counter
CCCN(C)C[C@H]1Oc2ncc(C#CCC(C)C)cc2C(=O)N([C@H](C)CO)C[C@@H]1C | . | . | - | . | . | . | .
C[C@H](CO)N1C[C@H](C)[C@H](CN(C)S(C)(=O)=O)Oc2ncc(-c3ccccc3)cc2C1=O | . | . | - | . | . | . | .
CCCn1c(NC(=S)Nc2ccccc2)nc2ccccc21 | . | 82.7 | - | - | - | 75.2 | 10.5
O=C1c2ccccc2C(=O)N1CCOc1ccccc1 | - | 96.5 | - | . | - | 167.2 | 21.3
Cc1ccc(NC(=O)CSc2nnnn2-c2ccc3c(c2)OCO3)cc1C | . | 159.3 | - | . | - | 166.6 | 226.2
CO[C@@H](CN(C)C(=O)c1cnccn1)[C@@H](C)CN([C@@H](C)CO)S(=O)(=O)c1ccc(C)cc1 | . | . | - | . | . | . | .
CN(C)c1ccc(Nc2nc(N)c([N+](=O)[O-])c(N3CCOCC3)n2)cc1 | - | 82.2 | . | - | - | 68.2 | 38.5
C[C@@H]1CN([C@@H](C)CO)C(=O)c2cc(NS(=O)(=O)c3cn(C)cn3)ccc2O[C@@H]1CN(C)Cc1ccccc1 | . | . | - | . | . | . | .
Cc1cc(C(=O)N/N=C/c2ccc(C)s2)n[nH]1 | - | 97 | - | - | - | 89 | 24
Cc1ccc(C(=O)Nc2ccc3c(c2)OCO3)cc1Cl | 46.2 | 93.7 | - | 86.7 | - | 118.0 | 38.0
O=C(COc1ccc(Cl)cc1Cl)Nc1cccc(-c2ccc(N3CCOCC3)nn2)c1 | - | . | . | - | - | . | .
COc1ccc(NC(=O)c2ccc(Cl)nc2)cc1S(=O)(=O)N1CCCCC1 | - | 121 | . | - | - | 85 | 63
Cc1cc(Cl)c2oc(C(=O)N3CCN(C4CCS(=O)(=O)C4)CC3)c(C)c2c1 (stereo unspecified) | - | - | - | - | - | . | .
CO[C@H]1CN(C)C(=O)c2ccc(NC(=O)Nc3ccccc3F)cc2OC[C@H](C)N(C(C)=O)C[C@H]1C | . | . | - | . | . | . | .
Cn1c(/C=C/c2cccc(Br)c2)nc2ccccc2c1=O | - | - | - | - | - | . | .
O=c1[nH]c(/C=C/c2ccccc2OC(F)F)nc2c1cnn2-c1ccccc1 | - | 85 | . | - | - | - | 33
CCCNc1nc(Cl)nc(Nc2ccc(Cl)cc2)n1 | - | 127.2 | - | . | - | 90.7 | .
CC(=O)c1c(N2CCOCC2)[nH]c(-c2ccccc2)nc1=S | - | 135.6 | - | - | - | 121.6 | 75.0
CO[C@H]1CN(C)C(=O)c2cc(NC(=O)C3CCC3)ccc2OC[C@@H](C)N(Cc2ccccn2)C[C@@H]1C | . | . | - | . | . | . | .
O=c1cc(CSc2nnc3ccccn23)c2c(ccc3ccccc32)o1 | - | 84.1 | . | - | - | 64.8 | 28.9
COc1ccc(NC(=O)Nc2ccc3c(c2)C(=O)N([C@H](C)CO)C[C@@H](C)[C@@H](CN(C)Cc2ccc(Cl)c(Cl)c2)OCCCC[C@H](C)O3)cc1 | . | . | - | . | . | . | .
CCn1nc(C(=O)Nc2ccccc2C)c(Cl)c1Cl | - | 90 | - | . | - | - | 17
Cc1ccc(C(=O)Nc2ccc3c(c2)OCO3)o1 | . | 122 | 48 | - | - | 108 | 39
O=C(Nc1ccc(Cl)cc1F)c1cccc2ccccc12 | - | 100 | 47 | . | - | 119 | 12
O=C1CSC(=S)N1N=Cc1ccccc1O | - | . | . | - | - | . | .
COc1cc(NC(=O)c2csc(N)n2)cc(C(=O)Nc2cccc(C(F)(F)F)c2)c1 | - | 85 | - | - | - | 91 | 32
